The whole screen tested about 370,000 compounds, of which about 1,600 (0.43%) were called active. Shown is part of a subset that was picked to be rich in actives. A number with no mark means an inactive call. Cut-off read from the data, not from the text of the source: active = inhibition above about 24%; inactive = the rest.

For this assay, the target named is Major prion protein (Homo sapiens) (UniProt P04156). Briefly: inhibitors of human cell surface prion protein PrPC, primary screen, cell-based, TR-FRET (AID 720596). Note: 0% = median of the test wells and 100% = reference compound wells. The settings on record: TR-FRET read-out, at 13.8 µM, active compounds read high.
Turning to `CCc1nc2ccc(C(=O)NCCNC(C)=O)cn2c1N(CC)Cc1cccc(Br)c1`, the inhibition is 1.46%.

On to `Cc1ccc(S(=O)(=O)NCC2CCC(C(=O)N3CCOCC3)CC2)cc1` (stereo unspecified), for which the inhibition was 9.49%.

For `O=C(Nc1ccccc1)N1CCN(Cc2nc3ccccc3c(=O)[nH]2)CC1`, the inhibition is -8.21%.

Consider `CCOC(=O)C1CCN(C(=O)C2CCCN(S(=O)(=O)c3ccc(OC)c(Cl)c3)C2)CC1` (stereo unspecified), for which the inhibition is -3.34%.

In the case of `CCOC(=O)N1CCN(C(=O)c2ccccc2N(Cc2ccccc2)S(=O)(=O)c2ccc(OC)cc2)CC1`, the inhibition was 9.59%.

`CCOc1ccc(C2/C(=C(/O)c3ccc4c(c3)CC(C)O4)C(=O)C(=O)N2CCCn2ccnc2)cc1` (stereo unspecified): the inhibition was 1.98%.

Regarding `O=C(/C=C/c1cccc([N+](=O)[O-])c1)OCC(=O)N1CCOCC1`, the inhibition is -2.76%.

In the case of `COc1ccc2c(c1)c(=O)c(C(=O)c1ccc(Cl)cc1)cn2CC(=O)Nc1ccc(F)cc1`, the inhibition was 0.3%.

As to `COc1cccc(C(=O)N2CCCC(CCC(=O)NCc3ccc(F)c(F)c3)C2)c1` (stereo unspecified), the inhibition is 1.57%.

Regarding `COc1cccc(NC(=S)C(C#N)=C2N(C)c3ccccc3N2C)c1`, the inhibition is -1.55%.

For `O=C(NNC(=O)C(O)c1ccccc1)NC1CCCCC1` (stereo unspecified), the inhibition is 5.45%.

For `CN1CCn2cnc(C(=O)NCC(=O)OC(C)(C)C)c2C1=O`, the inhibition was -0.34%.

As for `O=C(COC(=O)c1cccc(Cl)c1Cl)NC1CCCCCC1`, the inhibition is 4.24%.

On to `CCOC(=O)c1c(-c2ccccc2)oc2cc(Br)c(O)cc12`, for which the inhibition is 58.6% (active).

Take `c1ccc(-n2ncc(-c3nn[nH]n3)n2)cc1`: the inhibition was 1.91%.

For `O=C(Cn1c(-c2cscn2)nc2ccccc21)Nc1ccc(Cl)cc1`, the inhibition is 16.8%.

`O=C(OCC(=O)N1CCCCC1)c1ccc(OC(F)(F)F)cc1`: the inhibition was 8.76%.

Turning to `Cc1ccc(NC(=O)c2sc3nc(N)c(C#N)cc3c2N)cc1`, the inhibition was 29.7% (active).

With `Cc1nc(NC(=O)CCC(=O)O)sc1C(=O)N(C)C`, the inhibition was 0.26%.

For the compound `COc1cc(C)c(Cl)cc1S(=O)(=O)n1ccnc1`, the inhibition was -3.46%.

Turning to `CC(=O)N1c2ccc(S(=O)(=O)N3CCCC(C(=O)Nc4cccc(F)c4)C3)cc2CC1C` (stereo unspecified), the inhibition is 51.1% (active).

Consider `OCC1(CO)CC2(C1)CC(CO)(CO)C2`, for which the inhibition is 2.39%.

For the compound `O=C(COC(=O)CNS(=O)(=O)c1ccc(F)c(F)c1F)NC1CCCC1`, the inhibition is -0.54%.

For the compound `CCc1cc(-c2n[nH]c(=S)n2CC(C)C)cs1`, the inhibition is -0.39%.

Take `COC(=O)c1ccc(CSc2ccc(S(=O)(=O)N3CCCCC3)cn2)cc1`: the inhibition is 0.66%.

For `O=C(NC1CCCC1)C1c2ccccc2OCC(=O)N1CC(F)(F)F` (stereo unspecified), the inhibition is 1.68%.

On to `O=C(CN1CCCSc2ccccc21)N1CCN(S(=O)(=O)c2cccc(F)c2)CC1`, for which the inhibition is -1.47%.

As for `O=C(O)CCc1nc2cc(Cl)ccc2n(Cc2ccccc2)c1=O`, the inhibition was -3.72%.

Consider `CCc1c(C)nc2cc(-c3cccs3)[nH]n2c1=O`, for which the inhibition was 37.9% (active).

Turning to `COc1cc(OC)c(C(=O)OC(C)C(=O)Nc2cc(C(F)(F)F)ccc2Cl)cc1OC` (stereo unspecified), the inhibition is -3.19%.

Take `COc1ccc(S(=O)(=O)N2CCOCC2)cc1NC(=O)CSc1ncnc2ccccc12`: the inhibition is 47.3% (active).

Consider `CCN(C(=O)[C@@H](C1CC1)[C@@H](O)c1ccc2ccccc2c1)c1ccccc1`, for which the inhibition is -3.85%.

For `CC(C)Cn1c(N2CCN(C(=O)/C=C/c3ccccc3)CC2)nc2ccccc21`, the inhibition is -10.9%.

In the case of `CN(C)C(=O)CCc1ccc2c3c([nH]c2c1)[C@]1(C)[C@@H](C(=O)N2CCCCC2)C[C@H](CC(=O)NCCC2=CCCCC2)C(=O)N1CC3`, the inhibition was -3.09%.

For the compound `CNC(=O)C1CN(C(=O)c2cccc(S(=O)(=O)N3CCc4ccccc43)c2)c2ccccc2O1` (stereo unspecified), the inhibition is 4.01%.

In the case of `O=C(Nc1cc(F)cc(F)c1)OC1CCC12CCC(c1ccccc1)CC2` (stereo unspecified), the inhibition is 4.41%.

For `COc1ccc(-c2cc(C(F)(F)F)nc(S(C)(=O)=O)n2)cc1OC`, the inhibition is 43.6% (active).

In the case of `O=C(Oc1ccccc1)Oc1ccc2c(c1)oc(=O)c1ccccc12`, the inhibition was 31.3% (active).

For the compound `Cc1ccc(C)c(S(=O)(=O)N2CCCOC2CNC(=O)C(=O)NC2CCCCC2)c1` (stereo unspecified), the inhibition was -1.91%.

Regarding `O=C(CC(O)(C(F)(F)F)C(F)(F)F)Nc1ccc(Cl)c(Cl)c1`, the inhibition was 64.7% (active).

On to `COC(=O)[C@]12C[C@H](CC(=O)NCc3ccc(C)o3)C(=O)N(CCC3=CCCCC3)C1=C[C@H](C(C)(C)C)O[C@@H]2C`, for which the inhibition is 7.81%.

For `CO[C@H]([C@H](C)/C=C/N(C)C=O)[C@@H](C)C(=O)CC[C@H](C)[C@H](O)[C@H](C)[C@H]1OC(=O)/C=C/C(C)=C/[C@H](O)[C@H](OC)C[C@@H]2C=CC[C@@H](C[C@H](OC)[C@@]3(CO3)[C@@H](OC)C[C@@H](OC)[C@@H]1C)O2`, the inhibition is 38% (active).

As to `CC1(C)CC(N2CCN(C(c3ccccc3)c3ccccc3)CC2)=CC(=[N+]2CCCCC2)C1`, the inhibition was 24.4% (active).

On to `C=C(C)c1cccc(C(C)(C)NC(=O)NCCN(CC)CC)c1`, for which the inhibition was -1.16%.

Turning to `CCNc1nc(NCC)nc(N(C)n2cnnc2)n1`, the inhibition was 3.48%.

Regarding `O=C(Nc1ccccc1Cl)/C(Cl)=C(\Cl)S(=O)c1ccccc1` (stereo unspecified), the inhibition was 93.7% (active).

In the case of `Cc1sc2c(c1C)c(=O)n(-c1ccccc1)c1nncn21`, the inhibition is -3.5%.

As for `O=C(Nc1cccn(Cc2c(Cl)cccc2Cl)c1=O)c1ccc(Cl)cc1`, the inhibition is 2.47%.

`O=C(Nc1ccc(S(=O)(=O)N2CCOCC2)cc1)c1ccc2ncsc2c1`: the inhibition was 0.06%.

On to `CCC(C)NC(=O)c1nn(C)c(=O)c2ccccc12` (stereo unspecified), for which the inhibition was -2.76%.

As to `N#CC1=C(N)Oc2[nH]c(=S)[nH]c(=O)c2C12C(=O)Nc1ccccc12` (stereo unspecified), the inhibition was -0.84%.

As to `Nc1nc2c(Br)ccc(Br)c2cc1C(=O)NCCc1ccccc1`, the inhibition was 6.33%.

`CCCCc1nc2cc(C(=O)NCCc3cnn(C)c3)ccc2o1`: the inhibition was -7.17%.

With `COc1ccc(S(=O)(=O)N2CCOCC2)cc1NC(=O)CSc1nnc(NC2CC2)s1`, the inhibition is 7.4%.

Turning to `Cn1cccc1C1(C(F)(F)F)NCCNC1=O` (stereo unspecified), the inhibition was -0.11%.

For `CC(=O)N1CCCc2cc(S(=O)(=O)N3CCCC(C(=O)N4CCN(c5cccc(Cl)c5)CC4)C3)ccc21` (stereo unspecified), the inhibition is 40.4% (active).

Consider `Cc1ccc(NC(=O)C(=O)NCC2CCN(C(=O)c3cccc([N+](=O)[O-])c3)CC2)cc1`, for which the inhibition is -5.67%.

As for `COc1cccc(Cn2cc(COC(=O)Nc3ccc(F)cc3)nn2)c1`, the inhibition is 6.34%.

`Cc1c(Br)c([N+](=O)[O-])nn1C(C)C(=O)Nc1nccs1` (stereo unspecified): the inhibition was -4.47%.

Take `Cc1cccc(NC(=O)c2nc(S(=O)(=O)Cc3ccccc3)ncc2Cl)c1`: the inhibition is 70.4% (active).

`Cc1cccc(C(=O)C(O)(c2ccccc2)C2CCCCC2=O)c1` (stereo unspecified): the inhibition was -5.23%.

As to `CC1CC(=O)Nc2ccccc2N1C(=O)COc1ccc2cc(Br)ccc2c1` (stereo unspecified), the inhibition is -0.09%.

Take `COC(=O)C(c1ccccc1)N1CCCCCC1` (stereo unspecified): the inhibition is -4.88%.

As to `Cc1c(C)n2c(SCC(=O)N3CCCC3)nnc2[nH]c1=O`, the inhibition was -1.9%.

Take `CC(C)C(=O)N1CCC2(CC1)Oc1ccc(F)cc1C(=O)C21CC(c2ccccc2)=NO1` (stereo unspecified): the inhibition was -0.07%.

For the compound `CCN(CC(=O)NCc1cccs1)C(=O)/C=C/c1ccc(C)cc1`, the inhibition is -4.17%.

Take `Cc1ccc(CC(=O)Nc2ccc(S(=O)(=O)N3CCOCC3)cc2)cc1C`: the inhibition is 10.2%.

Turning to `CC(=O)NC(NC(=S)Nc1c(C)n(C)n(-c2ccccc2)c1=O)C(Cl)(Cl)Cl` (stereo unspecified), the inhibition was -1.39%.

In the case of `COc1ccc(NC(=O)CN(C)C(=O)CNC(=O)C2CCCCC2)cc1`, the inhibition was 7.94%.

In the case of `CC(C)CC(N=C1NC(C)(C)Cc2ccccc21)C(=O)O` (stereo unspecified), the inhibition was -0.6%.

Consider `Cn1cc(CN2CCCCC2c2ccccn2)c(-c2ccc3c(c2)OCCO3)n1` (stereo unspecified), for which the inhibition was -3.25%.

Take `COc1ccc2c(Cl)c(-c3nnco3)sc2c1`: the inhibition was 24.9% (active).

For the compound `Cc1ccc(C)c(NC(=O)C2CC(=O)N(C(C)C)C2)c1` (stereo unspecified), the inhibition was 1.81%.

`Cc1[nH]c(C)c(S(=O)(=O)N2CCC(C)CC2)c1C(=O)N1CCCC1`: the inhibition is -7.7%.

In the case of `COc1ccc(OC)c(NC(=O)c2cc(-c3cc(F)ccc3OCC3CCCO3)n[nH]2)c1` (stereo unspecified), the inhibition was 84.9% (active).

Consider `COc1ncnc2c1ncn2CCCNCCN1CCOCC1`, for which the inhibition was -1.3%.

As to `Cc1ccccc1N1CCN(C(=O)c2cccnc2)CC1`, the inhibition is -4.83%.

`CC(C)c1ccc(NC(=O)[C@@H](NC(=O)N2CC(=O)Nc3ccccc32)C(C)C)cc1`: the inhibition is 3.7%.

Regarding `O=C(Nc1ccc(Cl)cc1)c1cc2nc(C3CC3)cc(C(F)(F)F)n2n1`, the inhibition was -1.38%.

Turning to `CC1(C)Cc2ccccc2-c2[nH]c(=S)[nH]c(=O)c21`, the inhibition was 78.3% (active).

For the compound `Cc1cc(C(C)(C)C)cc(S(=O)(=O)Nc2ccc(C(=O)O)cc2)c1C`, the inhibition was 0.8%.

As to `COC(=O)Cc1nc2c(N)nc(N)nc2[nH]c1=O`, the inhibition is 4.68%.

In the case of `C=CCN(c1ccccc1C(=O)NCC(=O)OCC)S(=O)(=O)c1ccc(C)cc1`, the inhibition is 5.82%.

With `Cc1ccc(CSc2ccc(S(=O)(=O)N3CCCCC3)cn2)cc1`, the inhibition is 33.8% (active).

On to `COc1ccc(OC)c(-n2c(=S)[nH]c3cc(C(=O)N4CCCCC4)ccc3c2=O)c1`, for which the inhibition was 2.99%.

In the case of `Cc1ccc(CN2CCCOCCS2(=O)=O)cc1`, the inhibition was 2.42%.

`O=C(NC(Nc1nc2ccc([N+](=O)[O-])cc2s1)(C(F)(F)F)C(F)(F)F)c1ccccc1`: the inhibition is 43.8% (active).

As for `CCNC(=O)Nc1ccc(S(=O)(=O)Nc2cnc(C)nc2C)cc1`, the inhibition was -5.43%.

Turning to `COc1cc2[nH]c(=S)n(Cc3ccc(C)o3)c(=O)c2cc1OC`, the inhibition is -2%.

As for `CC(=O)c1sc2nc(SCC(=O)N3CCCCC3)[nH]c(=O)c2c1C`, the inhibition is 34.2% (active).

On to `O=C1CCCC2=C1C(c1cccs1)CC(=O)N2c1ccc(F)cc1` (stereo unspecified), for which the inhibition is 0.75%.

The values above are taken from PubChem BioAssay AID720596 (The Scripps Research Institute Molecular Screening Center, 2013).
